Activity calls are given as the source filed them. How the source made its calls: active means hit-call score of the fitted dose curve at least 0.9, where 1 is the maximum; inactive means score below 0.9.
Tests used:
[1] = ATG_CRE_CIS: Attagene CIS-FACTORIAL HepG2 Assay for human cAMP Responsive Element (CRE) binding protein 3 (AID 2282926); settings: HepG2 CRE cis-reporter, Attagene multiplexed mRNA; actives raise or lower the signal
Summary of the method: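 Multiplexed transcription-unit reporters transfected into HepG2; 24 h dosing; RT-PCR/capillary electrophoresis fluorescence read-out; bidirectional fit vs DMSO.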

[2] = biological target: CCAAT/enhancer-binding protein beta (Homo sapiens) (UniProt P17676); assay: ATG_C_EBP_CIS: Attagene CIS-FACTORIAL HepG2 Assay for human CCAAT/Enhancer Binding Protein (C/EBP) beta (AID 2282927); settings: HepG2 Attagene cis-factorial transcription factor reporter; actives raise or lower the signal
Summary of the method: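 Endogenous transcription factor activity in human liver HepG2 cells is inferred from induction of a CEBPB-linked reporter mRNA. Exposure lasts 24 h; activity is fitted in both directions relative to DMSO.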

[3] = ATG_CMV_CIS: Attagene CIS-FACTORIAL HepG2 Assay for human CMV (Internal Marker) (AID 2282928); settings: HepG2 CMV promoter reporter, transcription factor profiling; actives raise or lower the signal;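 further: endpoint acts as a background internal control marker rather than a target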
Summary of the method: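 Endogenous transcription factor activity read in HepG2 via transfected cis-promoter reporter units. After 24 h dosing, reporter mRNA measured by RT-PCR/capillary electrophoresis; gain or loss of signal fit relative to DMSO.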

[4] = ATG_DR4_LXR_CIS: Attagene CIS-FACTORIAL HepG2 Assay for human Liver X Receptor (LXR), DR4 submotif (AID 2282929); settings: HepG2 Attagene DR4 cis-reporter, mRNA transcription; actives raise or lower the signal
Summary of the method: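 DR4 cis-reporter in HepG2, 24 h exposure. Detection: RT-PCR, 6-FAM labelling, CE fragment analysis. Endpoint fitted bidirectionally, DMSO = baseline.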

[5] = biological target: Aryl hydrocarbon receptor (Homo sapiens) (UniProt P35869); assay: ATG_Ahr_CIS: Attagene CIS-FACTORIAL HepG2 Assay for human Aryl Hydrocarbon Receptor (Ahr) (AID 2282930); settings: HepG2 AhR cis-factorial reporter transcription; actives raise or lower the signal
Summary of the method: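 Transient MRTU transfection of HepG2 → 24 h compound exposure → total RNA, oligo(dT) RT → PCR, 6-FAM extension, HpaI cut → CE fluorescence. DMSO = baseline; bidirectional curve fit.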

[6] = ATG_AP_1_CIS: Attagene CIS-FACTORIAL HepG2 Assay for human Activator Protein 1 (AP-1) (AID 2282931); settings: HepG2 Attagene cis-factorial AP-1 reporter mRNA; actives raise or lower the signal
Summary of the method: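 Cis-regulated reporter units transiently expressed in HepG2 report endogenous transcription-factor activity. Signal: reporter mRNA at 24 h, via RT-PCR and fluorescent capillary electrophoresis. Endpoint derived by bidirectional fitting, DMSO as negative control.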

[7] = ATG_AP_2_CIS: Attagene CIS-FACTORIAL HepG2 Assay for human Activator Protein 2 (AP-2) (AID 2282932); settings: HepG2 AP-2 cis-reporter, Attagene transcription factor profiling; actives raise or lower the signal
Summary of the method: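 HepG2, transient MRTU transfection, cis-regulated reporters; 24 h compound exposure; RNA isolated, RT-PCR, 6-FAM labelling, HpaI digest, CE fluorescence. DMSO = negative control/baseline, bidirectional fit.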

[8] = biological target: Transcription factor E2F1 (Homo sapiens) (UniProt Q01094); assay: ATG_E2F_CIS: Attagene CIS-FACTORIAL HepG2 Assay for human E2F Transcription Factor 1 (AID 2282935); settings: HepG2 Attagene cis-reporter, E2F reporter RNA transcripts; actives raise or lower the signal
Summary of the method: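 Cis-element reporter mRNA induction in transiently transfected HepG2, 24 h exposure. Activity fitted in both directions relative to DMSO negative control.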

[9] = ATG_E_Box_CIS: Attagene CIS-FACTORIAL HepG2 Assay for human Enhancer Box (E-box) (AID 2282936); settings: HepG2 E-box cis-reporter transcription, actives raise or lower the signal
Summary of the method: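 Cells: HepG2 (human liver), transient MRTU transfection. Exposure 24 h. RNA → oligo(dT) RT → PCR → 6-FAM label → HpaI → CE. Activity fitted both directions relative to DMSO.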

[10] = ATG_M_61_CIS: Attagene CIS-FACTORIAL HepG2 Assay for M61 Transcription Factor (Internal Marker) (AID 2282937); settings: HepG2 Attagene CIS-FACTORIAL M61 internal marker reporter; actives raise or lower the signal
Summary of the method: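 Background-control endpoint: HepG2 cells with cis-regulated reporter constructs, 24 h exposure, reporter mRNA detected via fluorescent primer extension and capillary electrophoresis; values from bidirectional fitting with DMSO baseline.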

[11] = ATG_EGR_CIS: Attagene CIS-FACTORIAL HepG2 Assay for human Early Growth Response 1 (EGR1) (AID 2282938); settings: HepG2 Attagene CIS-FACTORIAL EGR reporter mRNA; actives raise or lower the signal
Summary of the method: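 Endpoint derived by bidirectional fitting versus DMSO vehicle. Method: cis-promoter reporter units transfected into HepG2, 24 h dosing, RNA isolation, RT-PCR with 6-FAM primer extension and HpaI digestion, then capillary electrophoresis fluorescence detection.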

[12] = ATG_M_19_CIS: Attagene CIS-FACTORIAL HepG2 Assay for M19 Transcription Factor (Internal Marker) (AID 2282939); settings: HepG2 Attagene CIS-FACTORIAL M19 internal marker reporter; actives raise or lower the signal
Summary of the method: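 Chemical-treated HepG2 (24 h) with MRTU constructs; reporter transcripts detected by fluorescent RT-PCR fragment analysis on capillary electrophoresis. Internal background marker, DMSO as baseline.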

[13] = ATG_Ets_CIS: Attagene CIS-FACTORIAL HepG2 Assay for human Erythroblast Transformation Specific (ETS) (AID 2282941); settings: HepG2 ETS cis-reporter transcription, actives raise or lower the signal
Summary of the method: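 Steps: transfect HepG2 with multiple reporter units; treat compound 24 h; isolate RNA, DNase-treat, reverse-transcribe; PCR-amplify, label with 6-FAM, digest with HpaI; separate by capillary electrophoresis. Activity fitted both directions versus DMSO.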

[14] = biological target: Hepatocyte nuclear factor 3-beta (Homo sapiens) (UniProt Q9Y261); assay: ATG_FoxA2_CIS: Attagene CIS-FACTORIAL HepG2 Assay for human Forkhead box A2 (FOXA2) (AID 2282942); settings: HepG2 cis-reporter transcription factor activity, 24 h; actives raise or lower the signal
Summary of the method: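 Measured: reporter mRNA induction or loss in HepG2 transiently carrying multiple cis-regulated reporter units, 24 h after dosing. Quantified by RT-PCR plus capillary electrophoresis, normalised to DMSO.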

[15] = ATG_FoxO_CIS: Attagene CIS-FACTORIAL HepG2 Assay for human Forkhead box O (FoxO) (AID 2282943); settings: HepG2 Attagene cis-reporter, FoxO element, mRNA; actives raise or lower the signal
Summary of the method: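 HepG2, transient MRTU transfection (cis element, endogenous TFs). Dose 24 h. TriZol RNA → oligo(dT) RT → PCR → 6-FAM primer extension → HpaI cut → CE. Gain/loss vs DMSO.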

[16] = ATG_GATA_CIS: Attagene CIS-FACTORIAL HepG2 Assay for human GATA Binding Protein (AID 2282944); settings: HepG2 GATA cis-element reporter, Attagene multiplex mRNA; actives raise or lower the signal
Summary of the method: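 Transfected cis-reporter HepG2 cells were treated with chemicals for 24 hours. Total RNA was then converted to cDNA, amplified with reporter-specific primers and analysed by fluorescent capillary electrophoresis, using DMSO-treated wells as baseline.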

[17] = ATG_GLI_CIS: Attagene CIS-FACTORIAL HepG2 Assay for human Zinc Finger Protein GLI1 (AID 2282945); settings: HepG2, Attagene cis-factorial reporter mRNA, GLI element; actives raise or lower the signal
Summary of the method: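 Bidirectional curve fits relative to DMSO, using reporter mRNA levels from RT-PCR plus capillary electrophoresis. Cells were HepG2 transiently carrying cis-regulated reporter constructs, harvested 24 h after dosing.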

[18] = ATG_ERE_CIS: Attagene CIS-FACTORIAL HepG2 Assay for Estrogen Response Element (ERE) (AID 2282940); settings: HepG2 ERE cis-reporter, Attagene RNA transcript; actives raise or lower the signal
Summary of the method: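 Human liver cells (HepG2) bearing transiently transfected, promoter-regulated reporter units were exposed 24 h. Reporter mRNA induction was detected by capillary electrophoresis of labelled RT-PCR products and fitted bidirectionally to DMSO.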

[19] = ATG_BRE_CIS: Attagene CIS-FACTORIAL HepG2 Assay for human Bone Morphogenetic Protein (BMP) Response Element (BRE) (AID 2282933); settings: HepG2 BMP response element reporter, Attagene transcription factor profiling; actives raise or lower the signal
Summary of the method: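 A HepG2 multiplex reporter system measured inducible reporter mRNA 24 h post-dosing. Detection: RT-PCR, 6-FAM primer extension, HpaI digestion, capillary electrophoresis. Activity fitted bidirectionally relative to DMSO.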

Measured: AC50

Sequence of Aryl hydrocarbon receptor (Homo sapiens) (P35869 whole entry, looked up): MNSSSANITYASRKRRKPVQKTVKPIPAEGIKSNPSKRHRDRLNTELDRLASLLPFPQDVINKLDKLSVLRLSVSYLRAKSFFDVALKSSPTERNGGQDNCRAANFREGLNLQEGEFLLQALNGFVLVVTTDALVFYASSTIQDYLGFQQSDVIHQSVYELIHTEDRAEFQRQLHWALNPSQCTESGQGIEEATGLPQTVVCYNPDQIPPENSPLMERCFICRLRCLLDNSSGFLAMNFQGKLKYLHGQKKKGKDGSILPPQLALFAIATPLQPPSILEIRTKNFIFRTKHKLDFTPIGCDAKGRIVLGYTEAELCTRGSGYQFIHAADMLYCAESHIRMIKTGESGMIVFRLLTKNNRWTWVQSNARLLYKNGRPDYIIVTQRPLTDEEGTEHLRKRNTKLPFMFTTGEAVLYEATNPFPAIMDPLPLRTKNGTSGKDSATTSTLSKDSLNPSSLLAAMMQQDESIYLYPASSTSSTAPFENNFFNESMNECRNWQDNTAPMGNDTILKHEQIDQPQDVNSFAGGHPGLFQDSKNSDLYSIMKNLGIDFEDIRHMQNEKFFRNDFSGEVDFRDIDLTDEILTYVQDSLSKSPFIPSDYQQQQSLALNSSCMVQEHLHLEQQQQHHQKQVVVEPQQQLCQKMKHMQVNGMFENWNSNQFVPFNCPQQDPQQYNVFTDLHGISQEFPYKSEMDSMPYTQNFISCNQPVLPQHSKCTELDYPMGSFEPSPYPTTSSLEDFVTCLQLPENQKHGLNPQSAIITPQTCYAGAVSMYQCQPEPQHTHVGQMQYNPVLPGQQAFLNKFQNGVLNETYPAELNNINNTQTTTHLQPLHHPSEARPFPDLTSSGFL
Sequence of Hepatocyte nuclear factor 3-beta (Homo sapiens) (Q9Y261 whole entry, looked up): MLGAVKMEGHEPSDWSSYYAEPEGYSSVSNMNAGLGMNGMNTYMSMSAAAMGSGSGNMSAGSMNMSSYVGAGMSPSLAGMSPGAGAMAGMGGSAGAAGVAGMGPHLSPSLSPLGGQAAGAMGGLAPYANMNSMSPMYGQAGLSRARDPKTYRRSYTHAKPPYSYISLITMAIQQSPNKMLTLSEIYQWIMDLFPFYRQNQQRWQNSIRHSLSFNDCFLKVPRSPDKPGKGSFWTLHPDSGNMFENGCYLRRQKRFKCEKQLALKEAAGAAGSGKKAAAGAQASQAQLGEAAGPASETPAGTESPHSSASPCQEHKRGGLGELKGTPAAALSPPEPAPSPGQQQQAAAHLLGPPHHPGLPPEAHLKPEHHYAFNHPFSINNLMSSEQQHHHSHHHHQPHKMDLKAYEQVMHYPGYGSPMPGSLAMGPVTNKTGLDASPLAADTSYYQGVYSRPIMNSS
Sequence of CCAAT/enhancer-binding protein beta (Homo sapiens) (P17676 whole entry, looked up): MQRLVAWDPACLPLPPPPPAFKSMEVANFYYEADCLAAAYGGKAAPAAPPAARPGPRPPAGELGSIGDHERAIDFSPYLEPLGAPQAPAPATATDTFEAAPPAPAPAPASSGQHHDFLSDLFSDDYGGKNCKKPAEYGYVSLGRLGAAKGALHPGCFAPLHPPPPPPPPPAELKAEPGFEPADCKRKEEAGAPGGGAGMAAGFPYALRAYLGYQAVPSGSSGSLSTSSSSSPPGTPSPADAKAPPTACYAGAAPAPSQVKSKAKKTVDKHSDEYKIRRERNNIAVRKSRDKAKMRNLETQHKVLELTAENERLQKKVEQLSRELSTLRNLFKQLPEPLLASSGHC
Sequence of Transcription factor E2F1 (Homo sapiens) (Q01094 whole entry, looked up): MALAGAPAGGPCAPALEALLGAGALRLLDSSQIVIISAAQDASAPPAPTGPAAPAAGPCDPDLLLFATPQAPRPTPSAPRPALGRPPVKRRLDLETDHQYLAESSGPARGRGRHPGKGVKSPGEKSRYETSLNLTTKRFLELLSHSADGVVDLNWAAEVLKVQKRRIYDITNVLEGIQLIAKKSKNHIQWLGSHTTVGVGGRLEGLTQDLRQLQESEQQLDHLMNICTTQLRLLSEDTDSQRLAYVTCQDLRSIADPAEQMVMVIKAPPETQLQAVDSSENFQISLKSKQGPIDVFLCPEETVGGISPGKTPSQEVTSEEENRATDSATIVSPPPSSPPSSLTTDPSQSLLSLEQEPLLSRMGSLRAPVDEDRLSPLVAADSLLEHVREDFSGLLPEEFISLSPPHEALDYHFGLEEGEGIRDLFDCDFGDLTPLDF

CC(CCO)CCCC(C)(C)O (stereo not drawn)
not listed: [18] | [19]
inactive: all other assays above

CCCCCCCCCOC(C)=O
not listed: [16] | [19]
inactive: all other assays above

C=C(C)C(=O)Nc1ccc(Cl)c(Cl)c1
active: [5] 14.9 µM | [11] 27.2 µM
not listed: [18] | [19]
inactive: all other assays above

CC(C)[C@H]1CC[C@@H](C)CC1=O
not listed: [9] | [18]
inactive: all other assays above
